Screens: PubChem, several laboratories
CYP2C9 activ: activators of human CYP2C9. P11712. recombinant CYP2C9, luciferin-H conversion, luminescence; active compounds read high; factor 1 = untreated enzyme, 0 = blocked. activation factor at 5 µM. 96,000 tested, 1.4% active;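 active = activation factor of 2 or more for CYP2C9 at a 5 µM dose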;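 also: 0 = sulfaphenazole-blocked wells and 1 = vehicle-only wells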
EphB4 ephrin blk: antagonists of human EphB4-ephrin-B2 interaction | EphB4 LBD / TNYL-RAW-Alexa532 peptide, fluorescence polarization | inhibition, % at 7 µM | 97,000 tested, 0.15% active;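 active = inhibition above the screen-wide mean inhibition plus 3 SD, cut at about 15% in these data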;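 also: 0% = DMSO wells and 100% = excess unlabeled TNYL-RAW peptide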
CYP2C19 inh: blocks human cytochrome P450 2C19. CYP2C19 Supersomes, luciferin-H EGE luminescence, 30 min. P33261. inhibition, % at 5 µM. 96,000 tested, 21% active;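 active = CYP2C19 inhibition above a set limit at 5 µM in the primary screen, cut at about 50% in these data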;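 also: plate controls were negative control wells for no effect and 2.5 mM tranylcypromine positive control for full effect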
Target sequence (P33261 whole entry, looked up): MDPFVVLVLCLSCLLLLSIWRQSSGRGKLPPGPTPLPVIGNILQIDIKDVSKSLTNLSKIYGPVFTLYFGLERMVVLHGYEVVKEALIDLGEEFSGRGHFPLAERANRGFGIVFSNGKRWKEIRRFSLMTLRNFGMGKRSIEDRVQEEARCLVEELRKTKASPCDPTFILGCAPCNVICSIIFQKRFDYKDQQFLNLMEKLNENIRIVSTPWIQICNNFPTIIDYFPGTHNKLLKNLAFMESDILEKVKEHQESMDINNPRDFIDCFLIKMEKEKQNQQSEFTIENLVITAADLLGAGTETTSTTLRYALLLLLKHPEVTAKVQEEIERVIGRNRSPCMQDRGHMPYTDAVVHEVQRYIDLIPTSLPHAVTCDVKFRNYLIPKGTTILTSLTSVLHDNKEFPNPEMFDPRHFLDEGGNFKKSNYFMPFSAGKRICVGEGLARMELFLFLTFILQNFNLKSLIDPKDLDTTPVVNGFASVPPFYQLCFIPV
CYP2C19 act: increases human CYP2C19 enzyme activity | P33261 | recombinant CYP2C19, luciferin-H EGE luminescence; active compounds read high; 0 = fully inhibited enzyme, 1 = untreated enzyme | activation factor at 5 µM | 96,000 tested, under 10 active;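 active = activation factor of at least 2 at 5 µM in the primary screen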;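 also: 0 = wells with 2.5 mM tranylcypromine and 1 = vehicle-only wells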
CYP2C9 inh: blocks human cytochrome P450 2C9 | P11712 | CYP2C9 Supersomes, luciferin-H conversion, luminescence | inhibition, % at 5 µM | 96,000 tested, 20% active | AID 777;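 active = blocking of liver enzyme CYP2C9 beyond about 50% at 5 µM, limit read from the data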
An asterisk follows results filed as active; / = no result given. Only some compounds are listed: those with a hit (about 27% of all), similar ones and a draw of the others.

SMILES	CYP2C9 activ	EphB4 ephrin blk	CYP2C19 inh	CYP2C19 act	CYP2C9 inh
CC1(C)Cc2c(C#N)c(NCC3CCCO3)nc(-c3ccco3)c2CO1 (stereo unspecified)	0.5	2.6	13.2	0.9	53.8*
CCOc1ccc(Nc2nc(Cc3nnc(SCC(=O)O)o3)cs2)cc1	1.1	2.8	-13.5	1.1	-5.9
CCOC(=O)N1CCN(c2c(Nc3ccc4c(c3)OCCO4)c(=O)c2=O)CC1	2*	4.3	10.7	0.9	-103.0
CCNc1nc2nonc2nc1NCC	2.6*	-9.1	-14.2	1.1	-160.1
O=C(O)CNC(=O)c1ccccc1NC(=O)c1ccco1	1	6.0	-4.1	1	0.4
CS(=O)(=O)N1CCC(C(=O)NCC2CCCO2)CC1 (stereo unspecified)	1.1	-6.7	-1.7	1	-7.5
O=C(CN1CCC2(CC1)OCCO2)c1ccc2cc[nH]c2c1	1	-18.5	85.5*	0.1	1.9
COC(=O)c1ccc(C(=O)Nc2ccc3nc(-c4cccnc4)[nH]c3c2)cc1	0.3	5.4	40.5	0.6	67.1*
CCOc1ccc(S(=O)(=O)N(CC(=O)N2CCc3ccccc32)Cc2ccco2)cc1	0.5	/	92.2*	0.1	52.5*
Cc1csc(SCC(=O)NCc2cccs2)n1	0.8	-3.6	35.6	0.6	16.3
CCN(Cc1ccccc1)C(=O)C1CCN(Cc2ccc(OC)c(OC)c2OC)CC1	1	4.0	7.4	0.9	-2.0
CCOc1ccc2[nH]c(=O)c(CN(CCO)C(=O)CC)cc2c1	0.9	2.5	2.9	1	14.6
COc1cccc(/C=N/NC(=O)CC2C(=O)NN=C2C)c1O (stereo unspecified)	1.1	-2.8	-10.6	1.1	-10.3
C/C(Cl)=C\Cn1c(Nc2ccccc2)nc2c1c(=O)n(C)c(=O)n2C	0.9	-1.7	-2.4	1	8.2
CCN(CCCNC(=O)C1CCN(S(=O)(=O)CC)CC1)c1ccccc1	1.3	/	17.3	0.8	-32.6
CCOc1ccc(/C(O)=C2\C(=O)C(=O)N(CCN(C)C)C2c2cccc(OC)c2OC)cc1Cl (stereo unspecified)	1.2	-5.5	-16.2	1.2	-20.9
COc1cc([C@H]2[C@@H]3CCCC[C@]3(O)CCN2CC(=O)Nc2ccc(C)cc2)ccc1O	0.3	8.3	63.2*	0.4	74.1*
CCc1ccc(NC(=O)COn2nnc3ccc(S(=O)(=O)N(C)C)cc32)cc1	0.2	-7.7	82.4*	0.2	81.5*
O=C(CSc1ncn[nH]1)N1CCN(S(=O)(=O)c2ccc(Cl)cc2)CC1	0.5	1.1	45.3	0.5	45.4
CCCCc1ccc(Nc2ncnc3nc[nH]c23)cc1	0.6	-2.5	53.0*	0.5	42.0
COc1ccc(C(=O)COC(=O)CN2C(=O)NC(C)(C)C2=O)cc1OC	1.1	-0.3	2.9	1	-6.9
COC(=O)c1cc(NC2c3ccccc3C(=O)N2c2cccnc2)cc(C(=O)OC)c1 (stereo unspecified)	/	-2.8	/	/	/
Cc1c(Cl)cccc1NC(=O)c1cccc(NC(=O)CCC(=O)O)c1	1.1	-2.8	-2.9	1	-7.4
O=C1CC(c2ccc(S(=O)(=O)NCc3ccncc3)cc2)CN1 (stereo unspecified)	0.5	-7.1	85.1*	0.1	53.5*
Cc1cc(C(=O)OCC(=O)c2ccc(Br)s2)no1	0.3	-10.5	17.2	0.8	65.7*
SMILES	CYP2C9 activ	EphB4 ephrin blk	CYP2C19 inh	CYP2C19 act	CYP2C9 inh
O=C(NCc1ccncc1)Nc1ccccc1	0.7	1.0	53.7*	0.5	33.5
Clc1ccc(-c2nn3cnnc3s2)c(Cl)c1	0.7	/	88.6*	0.1	29.4
COc1ccc(C2CC(=O)C=C(NC3CCCC3)C2)cc1 (stereo unspecified)	/	1.4	/	/	/
Cc1ccc(OCCn2nc3ccccc3n2)c(C)c1	0.8	0.5	15.6	0.8	15.2
Cc1ccc(C(C)C)c(OCC(=O)Nc2ccccc2N2CCN(C)CC2)c1	0.1	7.1	68.9*	0.3	86.8*
CC(C)c1ccc(S(=O)(=O)N2CCN(C(=O)c3cccc(F)c3)CC2)cc1	0.3	-11.2	67.0*	0.3	66.6*
O=C(Nc1nnc(C2CC2)s1)C1Cc2ccccc2CN1S(=O)(=O)c1cccs1 (stereo unspecified)	0.3	0.9	100.0*	0	67.4*
Clc1ccccc1-c1nn2c(-c3ccncc3)nnc2s1	0.3	10.8	78.5*	0.2	74.4*
COc1ccc(-c2nc3c(c(=O)n(C)c(=O)n3C)n2CC2CC(c3ccccc3)=NO2)cc1OC (stereo unspecified)	/	-2.3	/	/	/
CCCCNC(=O)CN(CCc1ccccc1)S(C)(=O)=O	0.7	6.3	71.9*	0.3	25.4
COC(=O)c1ccc(CSc2n[nH]c(=S)s2)o1	0.4	7.7	19.6	0.8	57.9*
O=c1[nH]c(C2CCCN(S(=O)(=O)c3ccccc3)C2)nc2c1nnn2Cc1ccccc1 (stereo unspecified)	0.2	2.3	44.3	0.6	80.7*
CCOC(=O)C1CCN(C(=O)Cc2ccc(OC)c(OC)c2)CC1	1.2	-3.4	23.2	0.8	-16.0
CC(=O)c1cccc(NS(=O)(=O)c2c(C)noc2C)c1	0.6	-2.4	37.6	0.6	40.8
CC(=O)CC(C)(C)n1nnc(-c2ccccc2)n1	0.9	-7.5	62.5*	0.4	12.3
Cc1noc(C)c1COC(=O)c1ccccc1Sc1ccccc1C#N	0.3	7.0	59.1*	0.4	74.2*
O=C(NCc1ccccc1)N(Cc1cc2cc3c(cc2[nH]c1=O)OCCO3)CC1CCCO1 (stereo unspecified)	0.6	3.3	46.1	0.5	44.3
NC(=O)NC1CCCc2c1[nH]c1ccc(Cl)cc21 (stereo unspecified)	0.1	/	52.0*	0.5	94.5*
Cc1ccc(S(=O)(=O)N2CCN(C(=O)CC3CCCC3)CC2)cc1	1	3.2	11.1	0.9	0.9
Cc1cccc(NC(=O)C2CCCN(c3nc(C)cc(C)n3)C2)c1 (stereo unspecified)	1.1	/	-1.3	1	-10.1
O=C(NCC1COc2ccccc2O1)C1CCCN(S(=O)(=O)c2cnc[nH]2)C1 (stereo unspecified)	0.5	/	90.0*	0.1	50.2*
COCCCn1cnc2c(c1=O)c1nc3ccccc3nc1n2CCc1ccccc1	0.4	7.9	40.3	0.6	57.6*
CCN(CC)CC#CCC1(O)c2ccccc2-c2ccccc21	1.1	-8.0	12.6	0.9	-14.9
Cc1cccc(C)c1NC(=O)CSc1nnc(-c2ccco2)n1N	0.9	2.8	57.4*	0.4	9.7
c1ccc(-n2nnnc2NCCc2c[nH]c3ccccc23)cc1	0.2	0.3	97.5*	0	81.4*
SMILES	CYP2C9 activ	EphB4 ephrin blk	CYP2C19 inh	CYP2C19 act	CYP2C9 inh
CCOc1ccc(N2CCCCn3c2nc2c3c(=O)[nH]c(=O)n2C)cc1	1	/	-0.1	1	2.3
CC(C)Oc1cccc(-c2nnc(SCC(=O)Nc3ccc4c(c3)OCCO4)n2N)c1	0.3	-8.0	50.3*	0.5	70.6*
CCOc1ccc(NC(=O)CC2C(=O)N(c3ccccc3)C(=S)N2Cc2ccccn2)cc1 (stereo unspecified)	1	3.2	46.8	0.5	4.3
CCN1CCN(C(=O)CN(C)S(=O)(=O)c2ccc(OC)c(C)c2)CC1	1.6	3.9	-2.2	1	-62.2
CC1CCCCC1NC(=O)c1ccc(S(=O)(=O)NCc2ccco2)cc1 (stereo unspecified)	/	2.4	/	/	/
CC(C)(Oc1ccc(Cl)cc1)C(=O)NCc1ccncc1	0	5.2	99.4*	0	98.3*
Clc1ccc(SCc2cc(-c3ccccc3)on2)cc1	1.2	3.5	90.4*	0.1	-19.4
